Eight sequences from publication PMC7862700, “An all-to-all approach to the identification of sequence-specific readers for epigenetic DNA modifications on cytosine” can be followed below.

Holding throughout (experiment): DAPPL (digital affinity profiling via proximity ligation, sequencing); 10 mM Tris-HCl pH 7.5, 50 mM NaCl, 1 mM DTT, 4% glycerol, room temperature, 30 min; GST-TFs on glutathione beads, 16-mer random dsDNA library, 0.1% formaldehyde crosslink after washing; high values mean tight binding
Details in all cases: protein: recombinant; tags: N-terminal GST; dsDNA, one strand shown

For one test, the target named is T1, FLI1 (Homo sapiens, UniProt Q01543 1-452).
T1 sequence: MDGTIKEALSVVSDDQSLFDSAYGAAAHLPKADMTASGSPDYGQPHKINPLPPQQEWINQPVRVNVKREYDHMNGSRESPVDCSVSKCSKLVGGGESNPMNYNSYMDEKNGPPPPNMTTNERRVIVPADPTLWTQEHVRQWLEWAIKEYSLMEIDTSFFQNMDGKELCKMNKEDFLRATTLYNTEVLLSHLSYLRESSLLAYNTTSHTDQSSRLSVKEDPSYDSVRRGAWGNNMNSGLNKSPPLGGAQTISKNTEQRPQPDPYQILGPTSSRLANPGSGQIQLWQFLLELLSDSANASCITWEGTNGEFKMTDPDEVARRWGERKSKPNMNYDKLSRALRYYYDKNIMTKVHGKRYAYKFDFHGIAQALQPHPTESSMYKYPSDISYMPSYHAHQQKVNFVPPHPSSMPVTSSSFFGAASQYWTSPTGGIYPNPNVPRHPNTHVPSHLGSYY
The method in brief:
(§1)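 Pools of DNA-barcoded human transcription factors, expressed in yeast as GST fusions on glutathione beads and combined with a tag-only sample, were incubated with 200 nmole of a 16-mer random double-stranded DNA library. Incubation took 30 min at room temperature in Tris/NaCl/DTT/glycerol buffer and was followed by washing, 0.1% formaldehyde crosslinking, proximity ligation (BsaI/T4 ligase, 1 h, 37 °C), PCR amplification and sequencing on an Illumina NextSeq500. Binding signal is the ratio of a hexamer's read frequency for a factor to its frequency for the tag-only sample.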

Another test deals with T2, ELK1 (Homo sapiens, UniProt P19419 1-428).
T2 sequence: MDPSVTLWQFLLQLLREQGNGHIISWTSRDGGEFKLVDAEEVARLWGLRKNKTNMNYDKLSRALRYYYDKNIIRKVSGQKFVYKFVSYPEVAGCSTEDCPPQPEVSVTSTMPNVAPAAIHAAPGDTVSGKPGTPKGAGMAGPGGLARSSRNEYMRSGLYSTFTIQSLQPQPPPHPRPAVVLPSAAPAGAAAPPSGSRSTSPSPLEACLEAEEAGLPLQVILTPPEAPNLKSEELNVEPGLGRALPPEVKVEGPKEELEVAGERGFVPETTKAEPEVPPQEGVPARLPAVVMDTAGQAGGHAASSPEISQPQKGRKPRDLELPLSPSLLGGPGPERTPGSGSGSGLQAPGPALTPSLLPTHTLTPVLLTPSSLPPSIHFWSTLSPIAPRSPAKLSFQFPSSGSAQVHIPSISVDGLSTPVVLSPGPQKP
The method in brief: as §1

For a further test, the target named is T3, GABPA (Homo sapiens, UniProt Q06546 1-454).
T3 sequence: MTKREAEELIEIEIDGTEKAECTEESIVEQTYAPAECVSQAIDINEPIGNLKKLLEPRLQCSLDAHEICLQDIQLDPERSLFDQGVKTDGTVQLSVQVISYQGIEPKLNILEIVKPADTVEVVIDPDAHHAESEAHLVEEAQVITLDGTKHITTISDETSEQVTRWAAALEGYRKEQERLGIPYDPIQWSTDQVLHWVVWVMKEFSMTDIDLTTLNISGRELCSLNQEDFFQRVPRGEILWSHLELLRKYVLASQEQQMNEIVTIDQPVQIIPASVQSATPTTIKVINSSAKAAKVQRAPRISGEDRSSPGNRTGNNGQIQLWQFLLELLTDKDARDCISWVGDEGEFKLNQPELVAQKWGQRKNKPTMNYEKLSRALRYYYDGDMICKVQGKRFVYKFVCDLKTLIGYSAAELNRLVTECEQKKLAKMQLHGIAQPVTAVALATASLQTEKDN
The method in brief:
as §1

The target in the next test is T4, ERG (Homo sapiens, UniProt P11308 1-479).
T4 sequence: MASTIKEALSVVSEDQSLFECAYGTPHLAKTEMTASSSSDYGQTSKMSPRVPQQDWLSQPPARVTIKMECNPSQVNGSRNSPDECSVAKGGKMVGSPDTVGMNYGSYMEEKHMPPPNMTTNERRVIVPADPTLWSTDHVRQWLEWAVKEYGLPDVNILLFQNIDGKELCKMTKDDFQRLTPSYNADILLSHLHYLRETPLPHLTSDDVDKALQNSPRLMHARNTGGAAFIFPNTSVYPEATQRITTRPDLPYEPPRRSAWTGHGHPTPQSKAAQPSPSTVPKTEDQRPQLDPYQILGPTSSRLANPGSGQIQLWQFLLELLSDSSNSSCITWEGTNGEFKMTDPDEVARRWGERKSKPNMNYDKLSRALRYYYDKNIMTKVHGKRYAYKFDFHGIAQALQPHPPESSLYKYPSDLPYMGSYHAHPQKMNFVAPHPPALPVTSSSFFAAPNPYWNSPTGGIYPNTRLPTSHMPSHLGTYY
In a few lines: as §1

In another test the target is ELF1 (Homo sapiens, UniProt P32519 1-619). In a few lines: as §1
The target of another test is T5, EHF (Homo sapiens, UniProt Q9NZC4 1-300).
T5 sequence: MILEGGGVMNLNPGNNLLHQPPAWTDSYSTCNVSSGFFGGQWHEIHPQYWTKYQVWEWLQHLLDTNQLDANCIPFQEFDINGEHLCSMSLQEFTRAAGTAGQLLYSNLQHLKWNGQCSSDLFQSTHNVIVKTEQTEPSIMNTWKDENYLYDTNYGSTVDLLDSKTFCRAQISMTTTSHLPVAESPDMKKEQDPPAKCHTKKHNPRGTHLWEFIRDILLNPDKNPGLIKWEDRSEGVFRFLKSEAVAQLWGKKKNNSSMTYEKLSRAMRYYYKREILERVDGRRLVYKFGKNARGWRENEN
In a few lines:
as §1

For the next test, the target named is SPI1 (Homo sapiens, UniProt P17947 1-270). The method in brief: as §1
A further test concerns the target SPIB (Homo sapiens, UniProt Q01892 1-262). The method in brief: as §1
The target of the next test is T6, ELK3 (Homo sapiens, UniProt P41970 1-407).
T6 sequence: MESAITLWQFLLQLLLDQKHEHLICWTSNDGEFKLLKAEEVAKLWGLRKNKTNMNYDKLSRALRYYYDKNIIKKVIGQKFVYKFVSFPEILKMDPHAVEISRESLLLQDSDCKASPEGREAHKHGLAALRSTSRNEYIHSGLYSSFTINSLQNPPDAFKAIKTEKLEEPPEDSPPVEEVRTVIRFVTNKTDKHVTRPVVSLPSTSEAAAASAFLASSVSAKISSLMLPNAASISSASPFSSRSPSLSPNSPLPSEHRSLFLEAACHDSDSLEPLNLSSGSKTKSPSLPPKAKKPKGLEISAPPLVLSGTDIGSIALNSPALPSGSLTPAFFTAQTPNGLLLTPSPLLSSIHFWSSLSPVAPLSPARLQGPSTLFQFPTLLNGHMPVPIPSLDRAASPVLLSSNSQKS
The method in brief: as §1

Chain of ELF1 (P32519 whole entry): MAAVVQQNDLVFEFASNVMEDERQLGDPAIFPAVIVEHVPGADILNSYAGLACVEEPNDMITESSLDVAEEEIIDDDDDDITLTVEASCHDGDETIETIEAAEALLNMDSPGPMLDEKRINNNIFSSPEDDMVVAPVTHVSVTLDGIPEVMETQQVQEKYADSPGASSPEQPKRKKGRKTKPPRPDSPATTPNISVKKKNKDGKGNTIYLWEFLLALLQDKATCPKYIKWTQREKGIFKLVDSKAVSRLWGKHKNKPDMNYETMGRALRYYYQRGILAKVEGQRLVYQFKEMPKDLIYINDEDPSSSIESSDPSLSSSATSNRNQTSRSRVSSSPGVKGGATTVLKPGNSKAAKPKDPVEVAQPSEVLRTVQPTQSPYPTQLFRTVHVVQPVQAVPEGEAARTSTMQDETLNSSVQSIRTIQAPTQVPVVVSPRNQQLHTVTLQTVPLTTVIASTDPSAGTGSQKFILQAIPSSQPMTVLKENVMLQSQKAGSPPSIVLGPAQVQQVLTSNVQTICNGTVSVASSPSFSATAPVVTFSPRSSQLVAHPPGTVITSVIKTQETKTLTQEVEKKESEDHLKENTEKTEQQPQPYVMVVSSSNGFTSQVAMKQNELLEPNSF
Chain of SPIB (Q01892 whole entry): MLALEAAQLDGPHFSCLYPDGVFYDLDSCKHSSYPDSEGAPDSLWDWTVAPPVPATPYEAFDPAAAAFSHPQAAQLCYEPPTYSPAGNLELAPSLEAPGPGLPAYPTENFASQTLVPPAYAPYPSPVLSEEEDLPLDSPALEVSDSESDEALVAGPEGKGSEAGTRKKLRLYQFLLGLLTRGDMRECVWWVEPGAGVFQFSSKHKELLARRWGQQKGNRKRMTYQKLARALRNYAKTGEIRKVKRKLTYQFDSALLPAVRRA

For GTATCT, the binding signal in the test with FLI1 was 1.23 fold enrichment (6-mer frequency, TF over GST control); with ELK1 it was 1.19 fold enrichment (6-mer frequency, TF over GST control); with GABPA, 1.17 fold enrichment (6-mer frequency, TF over GST control); in the test with ERG it was 1.14 fold enrichment (6-mer frequency, TF over GST control); in the test with ELF1 it was 1.18 fold enrichment (6-mer frequency, TF over GST control); with EHF, 1.09 fold enrichment (6-mer frequency, TF over GST control). The binding signal with SPI1 is 1.1 fold enrichment (6-mer frequency, TF over GST control); with SPIB, 1.25 fold enrichment (6-mer frequency, TF over GST control); in the test with ELK3, 1.09 fold enrichment (6-mer frequency, TF over GST control).
TGACTT: the binding signal with FLI1 is 1.38 fold enrichment (6-mer frequency, TF over GST control); with ELK1, 1.5 fold enrichment (6-mer frequency, TF over GST control); with GABPA, 1.38 fold enrichment (6-mer frequency, TF over GST control); in the test with ERG, 1.53 fold enrichment (6-mer frequency, TF over GST control); in the test with ELF1, 1.44 fold enrichment (6-mer frequency, TF over GST control); with EHF, 1.43 fold enrichment (6-mer frequency, TF over GST control). The binding signal was 1.68 fold enrichment (6-mer frequency, TF over GST control) in the test with SPI1; 1.52 fold enrichment (6-mer frequency, TF over GST control) with SPIB; 1.27 fold enrichment (6-mer frequency, TF over GST control) with ELK3.
For the sequence TTTTAT, the binding signal was 1.4 fold enrichment (6-mer frequency, TF over GST control) with FLI1; 1.16 fold enrichment (6-mer frequency, TF over GST control) with ELK1; 1.42 fold enrichment (6-mer frequency, TF over GST control) with GABPA; 1.3 fold enrichment (6-mer frequency, TF over GST control) with ERG; 1.17 fold enrichment (6-mer frequency, TF over GST control) with ELF1; 1.44 fold enrichment (6-mer frequency, TF over GST control) in the test with EHF. Further, the binding signal with SPI1 is 1.44 fold enrichment (6-mer frequency, TF over GST control); with SPIB, 1.37 fold enrichment (6-mer frequency, TF over GST control); in the test with ELK3, 1.34 fold enrichment (6-mer frequency, TF over GST control).
TCTACT: the binding signal with FLI1 is 1.27 fold enrichment (6-mer frequency, TF over GST control); in the test with ELK1 it was 1.37 fold enrichment (6-mer frequency, TF over GST control); with GABPA, 1.43 fold enrichment (6-mer frequency, TF over GST control); with ERG it was 1.32 fold enrichment (6-mer frequency, TF over GST control); in the test with ELF1, 1.35 fold enrichment (6-mer frequency, TF over GST control); with EHF, 1.35 fold enrichment (6-mer frequency, TF over GST control). For the same sequence, the binding signal with SPI1 was 1.42 fold enrichment (6-mer frequency, TF over GST control); with SPIB, 1.42 fold enrichment (6-mer frequency, TF over GST control); with ELK3, 1.28 fold enrichment (6-mer frequency, TF over GST control).
In the case of GAATTT, the binding signal with FLI1 was 1.21 fold enrichment (6-mer frequency, TF over GST control); with ELK1, 1.11 fold enrichment (6-mer frequency, TF over GST control); in the test with GABPA, 1.21 fold enrichment (6-mer frequency, TF over GST control); in the test with ERG it was 1.24 fold enrichment (6-mer frequency, TF over GST control); in the test with ELF1 it was 1.17 fold enrichment (6-mer frequency, TF over GST control); in the test with EHF, 1.13 fold enrichment (6-mer frequency, TF over GST control). Besides, the binding signal with SPI1 was 1.24 fold enrichment (6-mer frequency, TF over GST control); in the test with SPIB, 1.28 fold enrichment (6-mer frequency, TF over GST control); with ELK3, 1.19 fold enrichment (6-mer frequency, TF over GST control).
With ACCAAT, the binding signal with FLI1 was 1.35 fold enrichment (6-mer frequency, TF over GST control); in the test with ELK1, 1.34 fold enrichment (6-mer frequency, TF over GST control); in the test with GABPA it was 1.4 fold enrichment (6-mer frequency, TF over GST control); in the test with ERG, 1.29 fold enrichment (6-mer frequency, TF over GST control); in the test with ELF1, 1.34 fold enrichment (6-mer frequency, TF over GST control); with EHF, 1.28 fold enrichment (6-mer frequency, TF over GST control). The binding signal with SPI1 is 1.3 fold enrichment (6-mer frequency, TF over GST control); with SPIB, 1.35 fold enrichment (6-mer frequency, TF over GST control); with ELK3, 1.34 fold enrichment (6-mer frequency, TF over GST control).
Take TTCTCA: the binding signal was 1.36 fold enrichment (6-mer frequency, TF over GST control) with FLI1; 1.31 fold enrichment (6-mer frequency, TF over GST control) with ELK1; 1.33 fold enrichment (6-mer frequency, TF over GST control) with GABPA; 1.26 fold enrichment (6-mer frequency, TF over GST control) with ERG; 1.29 fold enrichment (6-mer frequency, TF over GST control) with ELF1; 1.19 fold enrichment (6-mer frequency, TF over GST control) with EHF. The binding signal with SPI1 is 1.32 fold enrichment (6-mer frequency, TF over GST control); in the test with SPIB it was 1.31 fold enrichment (6-mer frequency, TF over GST control); with ELK3, 1.27 fold enrichment (6-mer frequency, TF over GST control).
On to ATATCC, for which the binding signal is 2.59 fold enrichment (6-mer frequency, TF over GST control) in the test with FLI1; 2.88 fold enrichment (6-mer frequency, TF over GST control) in the test with ELK1; 2.45 fold enrichment (6-mer frequency, TF over GST control) with GABPA; 3.33 fold enrichment (6-mer frequency, TF over GST control) with ERG; 2.56 fold enrichment (6-mer frequency, TF over GST control) in the test with ELF1; 2.58 fold enrichment (6-mer frequency, TF over GST control) in the test with EHF. The binding signal in the test with SPI1 was 2.43 fold enrichment (6-mer frequency, TF over GST control); in the test with SPIB it was 2.82 fold enrichment (6-mer frequency, TF over GST control); with ELK3, 2.72 fold enrichment (6-mer frequency, TF over GST control).
